Reference: PubChem BioAssay (NCATS)
Where “and” joins values, the source holds several entries; their conditions need not be identical. Equal values may be shown once. Records with an inconclusive call do not appear. Calls of active or inactive are those of the source. Unless noted, calls come from the whole dose curve.

Tests used:
[1] = qHTS Assay for Lipid Storage Modulators (AID 1519); settings: Drosophila S3 cells, BODIPY lipid droplet/cell ratio, laser cytometry, cells loaded with oleic acid; for activity change, negative = inhibition: % is set by controls: 0 for no effect and ±100 for the full control effect
Method in brief: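 Cells seeded at 5,000 per well were treated with compounds over a concentration series and loaded with oleic acid (400 uM, as added). Lipid droplet fluorescence (488 nm excitation, 500-530 nm channel) was read by laser-scanning cytometry and normalized to 20 uM Triacsin C.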

[2] = biological target: Ubiquitin carboxyl-terminal hydrolase 1 (Homo sapiens) (UniProt O94782); assay: Inhibitors of USP1/UAF1: Pilot qHTS (AID 504865; active = well fitted curve in the direction sought with a large enough effect; an effect the other way counts as inactive or inconclusive;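 note: rhodamine fluorescence freed from ubiquitin-rhodamine substrate followed over time; top concentration of the series differs between compounds; % is set by controls: 0 for no effect and ±100 for the full control effect; nearly all actives have a fitted effect of over 35% in size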)
Ubiquitin carboxyl-terminal hydrolase 1 (Homo sapiens), sequence (O94782 whole entry, looked up): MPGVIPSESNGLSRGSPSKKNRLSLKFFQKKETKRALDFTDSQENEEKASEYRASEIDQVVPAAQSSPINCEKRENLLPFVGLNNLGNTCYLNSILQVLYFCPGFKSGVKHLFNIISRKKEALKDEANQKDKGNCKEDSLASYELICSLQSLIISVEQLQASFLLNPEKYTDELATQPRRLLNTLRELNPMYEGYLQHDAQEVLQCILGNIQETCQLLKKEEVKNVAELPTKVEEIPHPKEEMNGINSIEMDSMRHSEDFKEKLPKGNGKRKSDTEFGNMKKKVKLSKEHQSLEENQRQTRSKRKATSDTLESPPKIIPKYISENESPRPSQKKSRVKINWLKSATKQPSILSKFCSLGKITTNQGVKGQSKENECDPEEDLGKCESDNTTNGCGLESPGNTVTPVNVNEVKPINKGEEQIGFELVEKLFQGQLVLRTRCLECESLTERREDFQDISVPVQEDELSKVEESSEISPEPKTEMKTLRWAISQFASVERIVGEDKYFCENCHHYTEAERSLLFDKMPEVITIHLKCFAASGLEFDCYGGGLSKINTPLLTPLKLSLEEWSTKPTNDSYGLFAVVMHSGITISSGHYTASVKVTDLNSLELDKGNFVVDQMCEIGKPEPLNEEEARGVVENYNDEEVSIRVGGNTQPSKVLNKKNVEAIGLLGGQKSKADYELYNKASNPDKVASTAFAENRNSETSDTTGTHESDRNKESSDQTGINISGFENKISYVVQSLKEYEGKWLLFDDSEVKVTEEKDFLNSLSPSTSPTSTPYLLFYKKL
Method in brief: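 In 50mM HEPES pH 7.8 containing 0.5mM EDTA, 1mM TCEP, 0.1 mg/ml BSA and 0.01% Tween-20, 1nM USP1/UAF1 is exposed to compound for 15 min, then Ub-Rho (150nM final) is added and fluorescence is read over time.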

[3] = biological target: Bile acid receptor (Homo sapiens) (UniProt Q96RI1); assay: qHTS assay for small molecule agonists of farnesoid X receptor signaling (AID 588527); settings: HEK293T FXR-UAS-bla, beta-lactamase ratio, 16 h; stronger effect = higher value;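 note: 0% = vehicle basal and 100% = reference agonist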
Bile acid receptor (Homo sapiens), sequence (Q96RI1 whole entry, looked up): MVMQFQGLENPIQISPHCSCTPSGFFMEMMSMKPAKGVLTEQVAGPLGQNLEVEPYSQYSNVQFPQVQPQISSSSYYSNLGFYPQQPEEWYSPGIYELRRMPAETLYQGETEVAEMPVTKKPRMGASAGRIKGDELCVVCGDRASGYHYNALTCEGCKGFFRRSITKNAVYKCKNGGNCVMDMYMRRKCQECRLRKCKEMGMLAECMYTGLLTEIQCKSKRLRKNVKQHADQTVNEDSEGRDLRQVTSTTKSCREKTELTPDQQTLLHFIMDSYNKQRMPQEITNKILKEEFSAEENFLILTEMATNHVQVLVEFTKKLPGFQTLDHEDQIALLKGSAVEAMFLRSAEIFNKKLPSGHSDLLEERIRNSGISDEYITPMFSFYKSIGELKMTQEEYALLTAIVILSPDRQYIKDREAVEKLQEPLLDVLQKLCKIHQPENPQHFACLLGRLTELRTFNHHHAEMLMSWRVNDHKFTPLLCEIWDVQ
Method in brief: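 Quantitative HTS used FXR-UAS-bla HEK293T cells with 16 h compound incubation at 37 C. EC50 values came from concentration-response curves normalized to chenodeoxycholic acid.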

[4] = biological target: Peroxisome proliferator-activated receptor delta (Homo sapiens) (UniProt Q03181); assay: qHTS assay for small molecule agonists of peroxisome proliferator-activated receptor delta signaling (AID 588534);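 note: 0% = DMSO basal wells and 100% = positive control agonist at 10 µM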
Peroxisome proliferator-activated receptor delta (Homo sapiens), sequence (Q03181 whole entry, looked up): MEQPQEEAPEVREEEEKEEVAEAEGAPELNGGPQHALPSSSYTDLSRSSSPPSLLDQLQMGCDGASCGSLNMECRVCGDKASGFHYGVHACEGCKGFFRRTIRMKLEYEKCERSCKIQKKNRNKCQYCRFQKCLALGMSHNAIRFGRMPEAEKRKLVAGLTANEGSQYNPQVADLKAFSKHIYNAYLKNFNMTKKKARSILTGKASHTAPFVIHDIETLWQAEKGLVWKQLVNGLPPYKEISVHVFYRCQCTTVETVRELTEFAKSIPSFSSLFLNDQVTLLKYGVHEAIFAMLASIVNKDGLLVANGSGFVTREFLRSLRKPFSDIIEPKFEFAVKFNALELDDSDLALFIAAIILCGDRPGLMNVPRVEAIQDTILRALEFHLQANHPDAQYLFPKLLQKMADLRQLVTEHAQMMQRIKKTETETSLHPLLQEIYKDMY
Method in brief: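 Agonist-mode qHTS; reporter cells, 5 hrs 37 C pre-incubation; compound titration, 18 hrs 37 C; CCF4 dye, 2 hrs RT; fluorescence read. EC50/efficacy via Hill fit.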

[5] = biological target: Peroxisome proliferator-activated receptor gamma (Homo sapiens) (UniProt P37231); assay: qHTS assay for small molecule agonists of peroxisome proliferator-activated receptor gamma signaling (AID 588536; active = well fitted curve in the direction sought with a large enough effect in the signal ratio, with a control signal flat, not every such curve was filed as active; the % refers to the signal ratio;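 note: 0% = DMSO basal wells and 100% = rosiglitazone at 2 µM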)
Peroxisome proliferator-activated receptor gamma (Homo sapiens), sequence (P37231 whole entry, looked up): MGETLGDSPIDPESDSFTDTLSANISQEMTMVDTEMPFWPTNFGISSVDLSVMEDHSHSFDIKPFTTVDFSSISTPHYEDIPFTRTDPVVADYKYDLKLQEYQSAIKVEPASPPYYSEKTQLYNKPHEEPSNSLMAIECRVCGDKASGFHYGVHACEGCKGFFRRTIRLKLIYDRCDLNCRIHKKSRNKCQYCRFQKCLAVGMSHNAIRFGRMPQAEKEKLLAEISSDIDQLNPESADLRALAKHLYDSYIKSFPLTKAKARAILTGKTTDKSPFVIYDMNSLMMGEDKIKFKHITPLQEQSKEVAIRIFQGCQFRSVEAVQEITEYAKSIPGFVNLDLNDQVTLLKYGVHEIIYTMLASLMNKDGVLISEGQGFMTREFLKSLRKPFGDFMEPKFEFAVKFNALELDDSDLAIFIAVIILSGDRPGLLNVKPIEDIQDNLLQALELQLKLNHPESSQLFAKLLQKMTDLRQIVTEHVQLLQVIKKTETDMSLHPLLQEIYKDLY
Method in brief: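 Using GeneBLAzer HEK293 cells, response was quantified by CCF4 fluorescence and normalized between basal DMSO (0%) and rosiglitazone 2 uM (100%); curves yielded half-maximal stimulation concentration and efficacy.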

[6] = S16 Schwann cell PMP22 intronic element firefly luciferase assay (AID 624032; active = well fitted curve in the direction sought with a large enough effect; an effect the other way counts as inactive or inconclusive; note: potency is the fitted concentration of half-maximal effect; nearly all actives have a fitted effect of over 30% in size)
Method in brief: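 Luciferase reporter of PMP22 intronic-element expression in stably transfected S16 rat Schwann cells, read by ONE-Glo luminescence after 24 h compound exposure at 37 C. Activity scaled between DMSO (0%) and positive-control PTC124; concentration-effect curves quality-classified.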

[7] = qHTS assay for small molecule agonists of the antioxidant response element (ARE) signaling pathway (AID 651741; active = well fitted activation curve with a large enough effect in the signal ratio; the % refers to the signal ratio; note: potency is the fitted concentration of half-maximal effect)
Method in brief: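 Beta-lactamase reporter under ARE control in HepG2 cells, 2,000 per well, was induced by 16 h compound treatment at 37 C. Read-out was fluorescence from LiveBLAzer B/G FRET substrate after 2 h at room temperature.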

[8] = qHTS assay for small molecule agonists of the antioxidant response element (ARE) signaling pathway measured by Nrf2-dependant transcriptional activity (AID 720636; active = well fitted curve in the direction sought with a large enough effect in the repeat runs; an effect the other way counts as inactive or inconclusive; note: % of control where 0% means no effect)
Method in brief: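 Nrf2-dependent transcription read as ONE-Glo luciferase signal from ARE-luc HepG2 reporter cells after 16 hr compound treatment at 37 C, 5% CO2, in assay medium with 1% dialyzed FBS.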

[9] = Primary qHTS for Huh7 cytotoxicity: counterscreen for inhibitors of MERS-S pseudotyped particle cell entry (AID 1479147); settings: outcome: dose series up to 57.1 µM unless noted
[10] = Primary qHTS for inhibitors of MERS-S pseudo-typed particle cell entry (AID 1479149); settings: outcome: dose series up to 57.1 µM unless noted; note: nearly all actives have a fitted effect of over 60% in size; for activity change, negative = inhibition: % is set by controls: 0 for no effect and ±100 for the full control effect
[11] = Primary qHTS for Vero E6 cytotoxicity: counterscreen for inhibitors of SARS-S pseudo-typed particle cell entry (AID 1479150); settings: outcome: dose series up to 57.1 µM unless noted
[12] = Cytotoxicity counterscreen for inhibitors of SARS-CoV-2 cell entry (AID 1645845); settings: outcome: dose series up to 57.1 µM unless noted; note: nearly all actives have a fitted effect of over 50% in size
Method in brief: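 ATP-content luminescence (ATPLite 1step, 15 min RT) read after 48 h compound exposure of Expi293F cells stably expressing human ACE2; normalized to cells-only wells and media-only wells.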

[13] = Primary qHTS to identify inhibitors of SARS-CoV-2 cell entry (AID 1645846); settings: SARS-CoV-2 pseudovirus cell entry assay, luminescence; activity change, negative = inhibition: at 57.1 µM (top of the series) unless noted; note: nearly all actives have a fitted effect of over 45% in size
Method in brief: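 Inhibition of spike-mediated entry was scored in human ACE2-transfected Expi293F cells. Particles were MLV-pseudotyped with Wuhan-Hu-1 S carrying a 19-aa C-terminal deletion; signal was luciferase after two days, scaled between spike PP and fusion-protein-free PP.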

COc1cc(CNC(=O)CCCC/C=C/C(C)C)ccc1O
-0.801% and 21.3%: max response ([1]; measured here: cell count channel max response)
inactive: activity change, negative = inhibition ([1]; at 57.5 µM (top of the series)) -5.1% and 0.692% | Potency [2] | activation [3] -2.84% and 4.77% | outcome [4] | outcome [5] | outcome [8] | Potency [9] | Potency [10] | Potency [11] | Potency [12]
active: Potency [6] 9.07 µM | Potency [7] 42.2 µM
-28.1% and -35.9%: activity change, negative = inhibition [13]
-2.34% and 21.8%: max response ([1]; measured here: lipid channel max response)

CN[C@@H]1[C@@H](O)[C@@H](O[C@@H]2[C@@H](O)[C@H](OC3O[C@H](CN)[C@@H](O)[C@H](O)[C@H]3O)[C@@H](N)C[C@H]2NC(=O)[C@@H](O)CN)OC[C@]1(C)O (some centres not stated)
inactive: Potency [9] | Potency [10] | Potency [11] | Potency [12]

CCCCC(=O)N(Cc1ccc(-c2ccccc2-c2nn[nH]n2)cc1)[C@H](C(=O)O)C(C)C
inactive: Potency [9] | Potency [10] | Potency [11] | Potency [12]

COc1ccc(-c2c(Cl)ncn2-c2ccc(S(N)(=O)=O)cc2)cc1F
inactive: Potency [9] | Potency [10] | Potency [11] | Potency [12]

CCCCCCCCCCCCCCCCCC(=O)NCCCC[C@H](NC(=O)CC[C@@H](NC(=O)[C@H](C)NC(=O)[C@@H](C)O[C@H]1[C@H](O)[C@@H](CO)OC(O)[C@@H]1NC(C)=O)C(N)=O)C(=O)O (some centres not stated)
inactive: Potency [9] | Potency [10] | Potency [11] | Potency [12]

CC1CCCC(C)N1C(=S)Nc1cccc(C(F)(F)F)c1 (configuration not stated)
inactive: Potency [9] | Potency [10] | Potency [11] | Potency [12]

CC(=O)Oc1c(C)cc(OCC(O)CNC(C)C)c(C)c1C (configuration not stated)
inactive: Potency [9] | Potency [10] | Potency [11] | Potency [12]

CC#CCC(C)[C@H](O)/C=C/[C@@H]1[C@H]2C/C(=C/CCCC(=O)O)C[C@H]2C[C@H]1O (some centres not stated)
inactive: Potency [9] | Potency [10] | Potency [11] | Potency [12]

Cc1ncc(COP(=O)(O)O)c(CN)c1O
inactive: Potency [9] | Potency [10] | Potency [11] | Potency [12]
